# This is a sample that favours compounds with a hit; in the whole collection about 0.92% have one here.
# LAP4-GFP MLPCN – modulators of LAP4-GFP expression in yeast, primary screen, S. cerevisiae, multiplex flow cytometry, MLPCN library; 3 h; median GFP as percent of DMSO wells; GFP response vs DMSO, % at 10 µM; 320,000 compounds, 0.34% hits;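 active means GFP response vs DMSO above a set limit, about the screen mean plus 3 SD, cut at about 150% in these data; inconclusive means under 70 cell events counted for the yeast strain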
# CIT2-GFP yeast – modulators of CIT2-GFP expression in yeast, primary screen, S. cerevisiae, GFP fusion, multiplex flow cytometry, MLPCN library; S. cerevisiae CIT2-GFP strain, 3 h; 100 means same as DMSO wells; GFP response vs DMSO, % at 10 µM; 320,000 compounds, 0.065% hits;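 active means GFP response relative to DMSO above a set limit, near the screen mean plus 3 SD, cut at about 150% in these data; inconclusive means Fewer than 70 cells measured for a yeast strain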;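 further: ratio of well median GFP fluorescence to mean of DMSO wells on the plate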
# AGP1-GFP MLPCN – modulators of AGP1-GFP expression in yeast TOR pathway, primary screen, cell-based, multiplex flow cytometry, S. cerevisiae, MLPCN library; 320,000 compounds, 0.02% hits; GFP response vs DMSO, % at 10 µM; 3 h; GFP as percent of DMSO wells; AID 2066, 2009;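 active means GFP response relative to DMSO above a set limit, near screen average plus 3 SD, cut at about 150% in these data; inconclusive means fewer than 70 cells counted for the yeast strain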;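 further: median GFP channel fluorescence of the gated AGP1 strain per well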
# MEP2-GFP yeast – modulators of MEP2-GFP levels in yeast, primary screen, S. cerevisiae, multiplex flow cytometry, MLPCN library; 330,000 compounds, 0.51% hits; GFP response vs DMSO, % at 10 µM; AID 2016, 2009; S. cerevisiae MEP2-GFP strain, 3 h; 100% = DMSO control level;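 active means GFP response versus DMSO above a set limit, roughly screen mean plus 3 SD, cut at about 180% in these data; inconclusive means fewer than 70 cells counted for a yeast strain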;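 further: median GFP fluorescence of the barcode-gated MEP2-GFP cells per well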
# RPL19A-GFP yeast – RPL19A-GFP expression modulators in yeast, primary screen, cell-based, S. cerevisiae, multiplex flow cytometry, MLPCN; percent response vs DMSO, % at 10 µM; S. cerevisiae RPL19A-GFP strain, 3 h; hits give low values; 330,000 compounds, 0.3% hits;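 active means percent response vs DMSO below 50%; inconclusive means fewer than 70 events counted for the yeast strain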;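 further: median channel GFP fluorescence of the barcoded RPL19A-GFP strain; ratio of sample median GFP to plate DMSO average so 100% = DMSO; lower means less RPL19A-GFP as with rapamycin TOR inhibition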
# * marks the source's active call; other numbers are inactive results; ? = inconclusive; . = no result given; + = active, no number; ! = a repeat was not active; [ ] = remark or other dose.
SMILES,LAP4-GFP MLPCN,CIT2-GFP yeast,AGP1-GFP MLPCN,MEP2-GFP yeast,RPL19A-GFP yeast
CC(=O)Nc1ccc(S(=O)(=O)NCCc2cn3nc(C)c(C)nc3n2)cc1,97,96,104,93,97
Clc1cnc(N/N=C/c2ccco2)c(Cl)c1,102,102,105,98,105
COc1cc(NC(=O)c2cccnc2)c(Cl)cc1NC(=O)c1ccccc1,66,82,84,95,101
CSc1ccc(CN2CCN(C(=O)c3ccc([N+](=O)[O-])cc3)CC2)cc1,106,110,107,100,97
O=C1C2C3C=CC(C4CC34)C2C(=O)N1/N=C/c1ccc(-c2ccc([N+](=O)[O-])cc2)o1 (stereo unspecified),89,101,99,101,102
O=c1oc(-c2cccc(Cl)c2)nc2c1cnn2-c1ccccc1,101,?,23,208*[may fluoresce violet],57
CCC(=O)N1CCc2cc(Br)cc(S(=O)(=O)N3CCCC(C(=O)NC(C)(C)C)C3)c21 (stereo unspecified),74,?,15,326*[may fluoresce violet],53
CC(=O)Oc1ccc(N2C(=O)C3C(C2=O)C2(C)C=CC3(C)O2)cc1 (stereo unspecified),262*,.,82,87,84
N#C/C(=C\c1c(Oc2ccc(Cl)cc2)nc2ccccn2c1=O)C(=O)NC1CCS(=O)(=O)C1 (stereo unspecified),88,?,15,176*[may fluoresce violet],69
COc1ccc(CCN2C(=O)CC(N3CCN(S(=O)(=O)c4ccccc4)CC3)C2=O)cc1OC (stereo unspecified),102,95,104,109,116
O=C(N/N=C/c1ccc(Br)s1)c1ccco1,119,98,107,96,98
CN=C1c2c(-c3ccccc3)c3cc(OC)ccc3n2CCN1C,78,?,?,236*[may fluoresce violet],57
Cc1ccc(-n2c(C)cc(C(=O)COC(=O)c3ccc[nH]c3=O)c2C)cc1C,150,81,85,86,58
COc1cccc(/C=N/NC(=O)CC2C(=O)NN=C2C)c1O (stereo unspecified),?,?,?,?,11*[may fluoresce violet]
O=C(NCCN1CCOCC1)c1c[nH]c2ccc(S(=O)(=O)N3CCOCC3)cc2c1=O,95,105,98,98,101
COc1ccc(NC(=O)CSc2nnc(NC(=O)C3CCC3)s2)c(OC)c1,90,?,?,199*[may fluoresce violet],46*[may fluoresce violet]
NC(=O)c1ccc(SCC(=O)OCC(=O)N2CCN(C(=O)c3ccco3)CC2)c([N+](=O)[O-])c1,115,101,115,102,100
O=C(CCl)N(CCc1ccccc1)CCc1ccccc1,108,94,112,127,96
C=CCNC(=S)N1CCN(Cc2ccccc2)CC1,105,99,96,94,97
O=C(Nc1ccccc1Cl)NC1(C(=O)N2CCCC2)CCCCC1,106,?,?,377*[may fluoresce violet],32*[may fluoresce violet]
COC(=O)c1cc2c(=O)n3ccccc3nc2n(Cc2cccnc2)c1=N,?,?,?,?,22*[may fluoresce violet]
CC(=O)c1ccc(-c2ccccc2OC(F)(F)F)o1,103,93,96,93,95
Cc1cc(=O)[nH]c(N/N=C/c2cccs2)n1,87,?,25,308*[may fluoresce violet],47*[may fluoresce violet]
Cc1nc(Nc2cnc(/C=C/c3cc(C(=O)Nc4cccc(C(F)(F)F)c4)ccc3C)cn2)cc(N2CCNCC2)n1,107,?,12,198*[may fluoresce violet],45*[may fluoresce violet]
CCOc1ccccc1N(CC(=O)NC1CCCC1)C(=O)CCCC(=O)Nc1ccccn1,91,?,110,202*[may fluoresce violet],101
SMILES,LAP4-GFP MLPCN,CIT2-GFP yeast,AGP1-GFP MLPCN,MEP2-GFP yeast,RPL19A-GFP yeast
CSc1sc(C(=O)NC(=O)NCc2ccncc2)c(C)c1-c1ccon1,99,104,103,88,93
COc1cc2[nH]c(Cl)c([N+](=O)[O-])c2cc1OC,97,?,18,273*[may fluoresce violet],52
NC(=O)CC(NC(=O)Cc1cccc2ccccc12)c1ccc(NCc2ccc(F)c(F)c2)c([N+](=O)[O-])c1 (stereo unspecified),107,83,90,99,107
Cc1[nH]c(C)c(S(=O)(=O)N2CCN(c3ccccc3)CC2)c1C(=O)N1CCCCC1,116,?,?,509*[may fluoresce violet],47*[may fluoresce violet]
CCCCn1c(-c2csc3c2CCCC3)n[nH]c1=S,154*,77,92,112,96
CCOC(=O)c1cc2c(=O)n3ccccc3nc2n(CCOC)c1=NC(=O)C(C)(C)C,117,114,111,331*,57
COc1ccccc1NC(=S)N1CCC(NC(=O)c2ccco2)CC1,137,?,?,?,24*[may fluoresce violet]
O=C(NC1CCCC1)C(c1cccnc1)N(Cc1ccc(F)cc1)C(=O)c1csnn1 (stereo unspecified),102,100,101,104,97
COc1ccc(-c2ccc(SCC(=O)N3c4ccccc4CC3C)nn2)cc1OC (stereo unspecified),163*,145,108,183*,109
CC(=O)c1ccccc1NC(=O)COC(=O)c1ccccc1NC(=O)c1ccccc1,986*[may fluoresce green],720*[may fluoresce green],224*[may fluoresce green],+[may fluoresce green],249
N=c1c(C(=O)NCC2CCCO2)cc2c(=O)n3ccccc3nc2n1Cc1ccco1 (stereo unspecified),104,99,88,109,102
Cc1ccc(C)c(S(=O)(=O)ON2C(=O)c3ccccc3C2=O)c1,137,81,68,85,92
N=C1SCC(=O)N1c1ccccc1Cl,91,98,94,105,105
O=C(CN1C(=O)CSc2ccc(S(=O)(=O)N3CCOCC3)cc21)NCCCN1CCOCC1,?,?,?,?,23*[may fluoresce violet]
O=C(Nc1ccc(Cn2nnc3ccccc32)cc1)c1ccco1,77,?,?,294*[may fluoresce violet],14*[may fluoresce violet]
Cc1cccc(C)c1OCCNC(=O)OCc1ccccc1,95,103,101,108,109
CCCCNC(=O)n1c(SC)nc2ccccc21,119,?,12,379*[may fluoresce violet],53
O=C(CNC(=O)c1ccco1)NCc1ccc2c(c1)OCO2,99,101,100,100,97
O=C(Nc1ccccc1Cl)c1ccccc1Cc1ccccc1,89,108,107,102,105
Cc1ccc(C(=O)c2nocc2C(=O)c2cccs2)cc1,155*,89,.,100,98
CSc1cccc(NC(=O)C2CCCN(S(=O)(=O)c3cccs3)C2)c1 (stereo unspecified),?,?,?,?,16*[may fluoresce violet]

# Source: PubChem
